From PubChem BioAssay come the findings set out here.

A short description of test [1]: resazurin metabolic signal in HepG2 cells – cell-based, resazurin fluorescence, 24 h, PK04 Diversity Set, profiling panel (AID 1172). To be noted: HepG2 viability, higher = more signal. On the technique in general: Resazurin is reduced to fluorescent resorufin, in cell work by metabolically active cells.
Test [2] is described as follows: budding yeast growth changes without added modifier – OD600, strain BY4716, 24 h, basal condition, primary screen (AID 1173). As to conditions: S. cerevisiae BY4716 growth, OD600, 24 h; higher = more signal, called active from +8 up or from −8 down.
Test [3] is described as follows: viability profiling in MM1S myeloma cells – cell-based, resazurin fluorescence, basal, 24 h, PK04 Diversity Set, profiling panel (AID 1174).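 Further: MM1S multiple myeloma cell line.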 To be noted: higher = more signal, called active from +8 up or from −8 down.
For test [4], the target named is Dihydroorotate dehydrogenase (quinone), mitochondrial (Plasmodium falciparum (isolate 3D7)) (UniProt Q08210). As to the kind of experiment: inhibition of P. falciparum DHODH – biochemical, C-terminal His tag, absorbance 600 nm, primary screen (AID 1175).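 Further: recombinant parasite enzyme with a five histidine tag at its C terminus.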 To be noted: PfDHODH enzyme, DCIP absorbance 600 nm; higher = more signal, called active from +8 up or from −8 down.
Chain of Dihydroorotate dehydrogenase (quinone), mitochondrial (Plasmodium falciparum (isolate 3D7)) (Q08210 whole entry, looked up): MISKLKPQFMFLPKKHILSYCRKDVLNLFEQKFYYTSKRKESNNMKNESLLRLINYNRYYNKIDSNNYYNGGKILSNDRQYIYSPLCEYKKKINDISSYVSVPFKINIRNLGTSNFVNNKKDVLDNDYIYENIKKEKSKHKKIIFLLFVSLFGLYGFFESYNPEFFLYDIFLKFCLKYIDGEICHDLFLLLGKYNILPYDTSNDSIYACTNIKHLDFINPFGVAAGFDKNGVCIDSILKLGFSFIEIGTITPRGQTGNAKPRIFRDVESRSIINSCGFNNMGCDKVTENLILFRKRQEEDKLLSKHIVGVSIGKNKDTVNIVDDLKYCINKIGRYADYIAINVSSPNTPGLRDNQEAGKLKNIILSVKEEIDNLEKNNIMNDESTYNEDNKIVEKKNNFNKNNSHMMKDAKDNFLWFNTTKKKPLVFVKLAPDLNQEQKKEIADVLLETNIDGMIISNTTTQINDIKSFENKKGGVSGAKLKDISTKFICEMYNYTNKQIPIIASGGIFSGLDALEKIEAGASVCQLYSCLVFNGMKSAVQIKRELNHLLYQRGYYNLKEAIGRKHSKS

A short description of test [5]: inhibition of PAO1 biofilm formation – strain PAO1, LB-PBS medium, absorbance 600 nm, primary screen (AID 1176). To be noted: P. aeruginosa PAO1 growth/biofilm, A600, 12 h; higher = more signal.
The nature of test [6]: growth modulation of vineyard yeast isolate – strain RM11-1a, OD600, basal, 24 h, primary screen (AID 1177).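 Further: cultures grown under basal conditions with no added stressor.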 To be noted: S. cerevisiae RM11-1a growth, OD600, 24 h; higher = more signal, called active from +8 up or from −8 down.
A short description of test [7]: growth of efflux-deficient E. coli DRC39 – strain DRC39, OD650, 24 h, E. coli filamentation inducers, primary screen (AID 1178).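 Further: growth measured as culture turbidity by optical density at 650 nm.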 As to conditions: E. coli DRC39 acrAB, higher = more signal, called active from +8 up or from −8 down.
The nature of test [8]: growth of efflux-deficient E. coli DRC39 – strain DRC39, OD650, 48 h, E. coli filamentation inducers, primary screen (AID 1179).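 Further: screen aims at cell division blockers that make cells filament.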 To be noted: E. coli DRC39 delta-acrAB growth, higher = more signal, called active from +8 up or from −8 down.
A short description of test [9]: viability profiling in RPMI8226 myeloma cells – cell-based, resazurin fluorescence, basal, 24 h, PK04 Diversity Set, profiling panel (AID 1180).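 Further: RPMI8826 multiple myeloma cell line at 5000 cells per well.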 As to conditions: higher = more signal.
The target of test [10] is E3 ubiquitin-protein ligase XIAP (Homo sapiens) (UniProt P98170). The test is described as follows: small molecules binding XIAP protein – biophysical, small-molecule microarray, fluorescence 635 nm, primary screen (AID 1181).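 Further: score merges 667 nm emission and signal to noise over triplicate slides.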 As to conditions: higher = more signal.
Chain of E3 ubiquitin-protein ligase XIAP (Homo sapiens) (P98170 whole entry, looked up, the tested form may be a part): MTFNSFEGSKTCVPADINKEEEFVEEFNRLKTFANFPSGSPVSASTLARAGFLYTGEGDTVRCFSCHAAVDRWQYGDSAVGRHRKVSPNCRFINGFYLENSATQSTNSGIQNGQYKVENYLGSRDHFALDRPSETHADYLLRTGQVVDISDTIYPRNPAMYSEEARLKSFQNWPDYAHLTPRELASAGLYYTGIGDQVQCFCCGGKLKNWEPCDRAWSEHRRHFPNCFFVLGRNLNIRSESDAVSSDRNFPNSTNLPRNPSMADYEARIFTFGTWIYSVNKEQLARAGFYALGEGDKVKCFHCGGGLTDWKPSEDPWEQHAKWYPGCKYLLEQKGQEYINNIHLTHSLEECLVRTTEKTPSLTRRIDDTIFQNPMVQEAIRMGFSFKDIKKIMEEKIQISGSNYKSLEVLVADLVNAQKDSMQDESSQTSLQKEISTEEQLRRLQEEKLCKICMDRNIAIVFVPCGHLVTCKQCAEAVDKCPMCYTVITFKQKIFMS
Test [11] deals with XIP peptide (Xip251-270) binding. The test is described as follows: XIP fragment 251-270 binding compounds – biochemical, small-molecule microarray, fluorescence 635/667 nm, 0.1 µg/mL protein, primary screen (AID 1182). To be noted: fluorescent protein binding, 635 nm, higher = more signal, called active from +8 up or from −8 down.
The next test has as its system XIP peptide (Xip251-270). As to the kind of experiment: compounds binding XIP fragment 251-270 – biochemical, small-molecule microarray, fluorescence 635/667 nm, 0.5 µg/mL protein, primary screen (AID 1183). As to conditions: fluorescence 635 nm, higher = more signal.
Test [12] is described as follows: blood-stage malaria parasite viability loss – strain 3D7, DAPI fluorescence, 100 nL, primary screen (AID 1184).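 Further: parasites grown inside human red blood cells in medium with human serum.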 To be noted: P. falciparum 3D7 growth, 3 d, higher = more signal.
The target in test [13] is Homeobox protein Hox-A13 (Mus musculus) (UniProt Q62424). The test is described as follows: disruptors of Hoxa13 oligonucleotide interaction – biochemical, fluorescence polarization, labeled oligonucleotide, primary screen (AID 1185). To be noted: Hoxa13:DNA binding, 15 min, higher = more signal, called active from +8 up or from −8 down.
Chain of Homeobox protein Hox-A13 (Mus musculus) (Q62424 whole entry, looked up): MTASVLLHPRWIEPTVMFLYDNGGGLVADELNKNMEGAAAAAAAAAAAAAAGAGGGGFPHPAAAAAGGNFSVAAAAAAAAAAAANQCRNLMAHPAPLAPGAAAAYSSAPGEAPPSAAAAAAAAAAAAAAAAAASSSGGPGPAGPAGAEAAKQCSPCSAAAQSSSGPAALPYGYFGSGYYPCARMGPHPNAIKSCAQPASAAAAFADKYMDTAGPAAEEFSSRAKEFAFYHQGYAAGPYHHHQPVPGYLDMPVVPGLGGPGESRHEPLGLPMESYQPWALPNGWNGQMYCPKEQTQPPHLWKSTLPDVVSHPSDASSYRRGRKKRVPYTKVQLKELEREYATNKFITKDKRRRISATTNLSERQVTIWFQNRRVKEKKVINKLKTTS

The structures appear in SMILES notation. “And” between values parts separate entries of the source, which are not always exact repeats. Equal entries are not always repeated. The source made the active and inactive calls. Unless noted, how the calls were made is not given here.

On to `C#CCCCON=C1C[C@@H](O)[C@@H](O)[C@@H]2[C@@H]3C(=O)N(C4CCCCC4)C(=O)[C@@H]3CC[C@H]12`, for which the z-score in test [1] is -0.477; in test [2] it was -0.248 (inactive); in test [3], -2.78 (inactive); in test [5] it was -0.568 (inactive); in test [6] it was -0.126 (inactive); in test [7], 0.331 (inactive). For the same molecule, the z-score in [8] was 0.771 (inactive); in [9], -1.08; in [12], 1.43; in test [13] it was 0.504 (inactive). Also, the composite z-score in test [4] is -0.822 (inactive); in [10] it was -0.0945; in [11], 0.57 (inactive); in the test with XIP peptide (Xip251-270) it was 0.545.
On to `Cc1ccc(S(=O)(=O)N[C@H]2COC(=O)[C@@H](C)COC(=O)[C@H](C)NC(=O)CC=C[C@H]2C)cc1`, for which the z-score in [1] was 0.949; in [2], -0.878 (inactive); in test [3] it was 0.799 (inactive); in [5], -0.814 (inactive); in [6], -0.233 (inactive); in [7], 0.45 (inactive). For the same molecule, the z-score is -0.166 (inactive) in test [8], 1.23 in test [9], -0.208 in test [12] and -0.0362 (inactive) in test [13]. For the same molecule, the composite z-score in test [4] is -0.0791 (inactive); in [10] it was -0.43; in [11], 0.0287 (inactive); in the test with XIP peptide (Xip251-270), -0.188.
Regarding `COC(=O)C1=C2N(Cc3ccccc3)C(C)=C(C(=O)OC)[C@@H](c3ccccc3)N2C(=O)[C@](O)(C(=O)OC)C1`, the z-score is 1.08 and -0.565 in [1]; -0.875 (inactive) and -0.828 (inactive) in test [2]; 0.7 (inactive) and 0.349 (inactive) in test [3]; -0.318 (inactive) and 0.216 (inactive) in test [5]; -0.321 (inactive) and 0.0615 (inactive) in test [6]; 0.0099 (inactive) and -0.163 (inactive) in test [7]. The z-score in test [8] was -0.184 (inactive) and -0.224 (inactive); in [9], 1 and -0.272; in [12] it was 0.166 and -0.0932; in test [13], -5.1 (inactive) and -1.13 (inactive). Also, the composite z-score is 0.268 (inactive) and -0.608 (inactive) in test [4]; 0.0623 and 0.43 in [10]; 0.109 (inactive) and 0.0955 (inactive) in [11]; 0.23 and 0.64 in the test on XIP peptide (Xip251-270).
In the case of `COc1ccc(COC(=O)NN=C2C[C@@H](O)[C@@H](O)[C@@H]3[C@@H]4C(=O)N(C(C)(C)C)C(=O)[C@@H]4CC[C@H]23)cc1`, the z-score in [1] is -0.947; in test [2], -1.8 (inactive); in test [3], -0.18 (inactive); in test [5], 0.541 (inactive); in test [6], -1.94 (inactive); in [7], -0.21 (inactive). In addition, the z-score was 0.0442 (inactive) in test [8], -0.571 in [9], 0.189 in [12] and 0.471 (inactive) in test [13]. Besides, the composite z-score in test [4] is -1.31 (inactive); in test [10], -0.0845; in [11] it was 2.23 (inactive); with XIP peptide (Xip251-270), 0.801.
Take `COC(=O)C1=C(C)N(Cc2ccccc2)[C@]23O[C@](C(=O)OC)(C(=O)N2[C@@H]1c1ccccc1)[C@H]1C(=O)N(c2ccccc2)C(=O)[C@H]13`: the z-score in test [1] is 0.652 and 1.12; in [2], -1.07 (inactive) and -1.3 (inactive); in test [3] it was 0.965 (inactive) and -0.165 (inactive); in [5] it was -0.2 (inactive); in test [6] it was -0.215 (inactive) and 0.133 (inactive); in test [7] it was -0.308 (inactive) and 0.166 (inactive). The z-score in test [8] is -0.306 (inactive) and 0.155 (inactive); in test [9], 0.709 and 0.102; in test [12], -0.391 and 1.02; in test [13], -2.26 (inactive) and -1.88 (inactive). Besides, the composite z-score in test [4] was -0.047 (inactive) and -0.335 (inactive); in [10] it was -0.0346 and -0.316; in test [11], 0.229 (inactive) and 0.555 (inactive); with XIP peptide (Xip251-270) it was -0.275 and -0.308.
As for `COC(=O)C1=C(C)N(Cc2ccccc2)C2=C(C(C)=O)C[C@@](O)(C(=O)OC)C(=O)N2[C@@H]1c1ccccc1`, the z-score is 0.5 and 0.54 in test [1]; -1.89 (inactive) and -2.55 (inactive) in test [2]; -1.51 (inactive) and 0.956 (inactive) in [3]; 0.781 (inactive) in test [5]; -1.29 (inactive) and -2.02 (inactive) in [6]; -0.0507 (inactive) and 0.915 (inactive) in test [7]. Besides, the z-score in test [8] was 0.0063 (inactive) and -1.49 (inactive); in test [9], 1.28 and 0.192; in test [12] it was 0.467 and 0.637; in test [13] it was -1.52 (inactive) and -2.36 (inactive). The composite z-score was -0.557 (inactive) and -0.986 (inactive) in test [4]; 0.215 and -0.005 in test [10]; 0.411 (inactive) and 1.64 (inactive) in [11]; -0.358 and 0.645 with XIP peptide (Xip251-270).
Consider `CC(=O)OC[C@H]1O[C@H](C#CC(C)(C)C)C=C[C@@H]1OC(C)=O`, for which the z-score in test [1] was -0.374; in test [2], -0.854 (inactive); in test [3], -0.756 (inactive); in test [5] it was -0.151 (inactive); in [6], -0.066 (inactive); in test [7], 0.545 (inactive). In addition, the z-score in test [8] was 0.221 (inactive); in [9], -0.26; in test [12], 1.32; in [13], -2.75 (inactive). Moreover, the composite z-score in [4] was -0.187 (inactive); in [10], 0.0237; in test [11], 0.853 (inactive); with XIP peptide (Xip251-270), 0.575.
Turning to `COC(=O)C1=C(C)N(Cc2ccccc2)[C@]23O[C@](C(=O)OC)(C(=O)N2[C@@H]1c1ccccc1)[C@H]1CCCC(=O)[C@H]13`, the z-score in test [1] is -0.483 and -0.852; in [2], -2.15 (inactive) and -0.0243 (inactive); in test [3], 0.167 (inactive) and 0.867 (inactive); in [5], 0.39 (inactive) and -0.692 (inactive); in test [6], -0.186 (inactive) and -0.402 (inactive); in [7] it was -0.321 (inactive) and -1.18 (inactive). For the same molecule, the z-score in [8] is -0.204 (inactive) and -1.38 (inactive); in [9] it was -0.327 and -0.466; in [12], 0.0733 and -0.727; in test [13], -4.3 (inactive) and 0.514 (inactive). Also, the composite z-score is 0.149 (inactive) and -3.24 (inactive) in [4]; 0.0548 and -0.16 in [10]; 0.472 (inactive) and 0.134 (inactive) in test [11]; -0.0169 and 0.279 in the test on XIP peptide (Xip251-270).
